About 79,000 compounds went through this panel and 15% of them were active in at least one assay; those are over-represented in the sample as a whole. Values without a mark were called inactive. The source made the active and inactive calls. Rule as the data show it: active = growth inhibition above about 70%; inactive = the rest.
assay: NCI Yeast Anticancer Drug Screen. Data for the mlh1 rad18 strain (AID 175); conditions: S. cerevisiae mlh1 rad18 strain growth inhibition; at 50.0 µM; active compounds read high
Summary of the method: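 Genetically defined yeast (DNA repair-deficient) exposed to compounds; growth inhibition determined relative to vehicle.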

Row | Structure (SMILES) | growth inhibition
1 | Clc1nc(N2CCOCC2)c2[nH]cnc2n1 | 6.25%
2 | COc1ccc(/C=N/Nc2nc(C)c(C)s2)cc1 | 55.8%
3 | c1cc2c3c(c1)ccc1cccc(c13)CC2 | 13.9%
4 | COC(=O)C(Cc1c[nH]c2ccccc12)NP(=O)(O)OCC1OC(n2cc(F)c(=O)[nH]c2=O)CC1O (stereo not given) | -16.1%
5 | Cc1cc(C)c(NC(=O)C(Br)C(Br)c2ccccc2)c(C)c1 (stereo not given) | 21.4%
6 | O=c1c2ccccc2nnn1OCc1ccccc1 | 3.95%
7 | O=C(Nc1ccc([N+](=O)[O-])cc1)OCc1ccccc1 | -16%
8 | O=C(/C=C/CC(O)(c1ccccc1)c1ccccc1)Nc1ccccc1Cl | -10.2%
9 | SC1c2ccccc2-c2ccccc21 | 1.7%
10 | NCCNCCCCCCCCCCCCOS(=O)(=O)O | -11.4%
11 | O=C1OC2C(Cl)C3CC1C2C3 (stereo not given) | -31.4%
12 | CC1(C)COC(c2ccc3ccccc3c2)OC1 | -5.8%
13 | CCc1ccccc1NOC | 9.65%
14 | O=C1CNS(=O)(=O)N1 | -7.85%
15 | CC1(C)OP2(O)(OC(C)(C)c3ccccc32)c2ccccc21 | 24.1%
16 | COc1ccc(/C=C(\Cl)c2ccc(OC)cc2)cc1 | -26.8%
17 | CC1S(=O)(=O)OCCCOS1(=O)=O | -17.6%
18 | CCc1cc(O)cc(C)c1Cl | 26.1%
19 | O=S(=O)([O-])c1ccc2c(c1)-c1nc-2nc2[n-]c(nc3nc(nc4[n-]c(n1)c1ccc(S(=O)(=O)[O-])cc41)-c1cc(S(=O)(=O)[O-])ccc1-3)c1ccc(S(=O)(=O)[O-])cc21.[Cu+2].[Na+] | -94.2%
20 | CCOC(=O)Nc1cc(Cl)c2nnn(C(=O)OCC)c2n1 | 97.6% (active)

Row | Structure (SMILES) | growth inhibition
21 | CC1CNC(=O)NC1=O.O.O.[NH2-].[NH2-].[Pt+4] (stereo not given) | -5.85%
22 | O=C1NC(c2ccccc2)(c2ccccc2)C(=O)N1CNc1ccccn1 | 29.6%
23 | COC(=O)C1(CC(=O)/C=C/c2ccccc2)NC(=S)NC(=O)C1C#N (stereo not given) | 9.9%
24 | CCC(C)C(CC)C(=O)N(C)C(=O)N(C)C(C)=O (stereo not given) | 12.5%
25 | Cc1cc(O)c(C(C)C)cc1N=Cc1ccccc1O | -5.8%
26 | CCc1cccc(Nc2ccccc2C(=O)O)c1 | -2.2%
27 | CC(C)c1sc([S-])n[n+]1-c1ccccc1 | 7%
28 | Cc1cnc2cccc(C)c2c1Cl | -3.3%
29 | c1ccc(CCc2ccccn2)nc1 | 1.45%
30 | O=C1CC(O)C2C(=O)c3c(c(Cl)c4ccccc4c3O)C(=O)C2C1 (stereo not given) | 20.3%
31 | CCOC(=O)CC1CC2c3cc(OC)c(OC)cc3CCN2CC1CC (stereo not given) | 13.8%
32 | Cc1cc(=O)oc2cc3c(cc12)Oc1ccccc1O3 | -5%
33 | COC(=O)C(C(=O)C(=O)Nc1cccc(O)c1)c1nc2ccc(Cl)cc2[nH]c1=O (stereo not given) | -13.9%
34 | CC(=O)SC12CCCN1C(=O)C1(SC(C)=O)CCCN1C2=O (stereo not given) | 37%
35 | CCCCCCN(CCCCCC)CC(O)c1c(Cl)ccc2ccccc12 (stereo not given) | 98.5% (active)
36 | CC(=O)Nc1cc(C)ccn1 | 19.4%
37 | Cn1c(=O)c2c(ncn2CN2CCN(Cn3cnc4c3c(=O)n(C)c(=O)n4C)CC2)n(C)c1=O | -30%
38 | Nc1cccc(SC2CC(=O)N(c3ccc4c(c3)OCO4)C2=O)c1 (stereo not given) | 85.3% (active)
39 | O=S(=O)(c1cnccc1N1CCN(CCO)CC1)N1CCCC1 | -1.5%
40 | CCCCCCCCCCCCCCCc1cc(OC)ccc1S(=O)(=O)O | 15.6%

— PubChem BioAssay (NCI)
